In PubChem BioAssay:
Active and inactive are the calls of the source.

Tests used:
[1] = small molecules captured by biotinylated probe aFSTL3 – biochemical, small-molecule microarray, fluorescence 635/667, stem cell growth factor project, primary screen (AID 1064); conditions: higher = more signal;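 also: measures binding of the biotinylated anti-FSTL3 antibody to printed compounds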
[2] = binders from COS7 lysate, DM2A8 probe, primary screen, torsin A project, cell lysate, small-molecule microarray, fluorescence 635/667 (AID 1065); conditions: higher = more signal, COS7 lysate expressing mutant human TOR1A
[3] = small molecules captured by biotinylated probe aFGF2 – biochemical, small-molecule microarray, fluorescence 635/667, stem cell growth factor project, primary screen (AID 1067); conditions: higher = more signal;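 also: measures binding of biotinylated aFGF2 protein to printed compounds on slides; z-score merges feature fluorescence and signal-to-noise across triplicate slides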
[4] = small molecules captured by biotinylated probe aFGF10 – biochemical, small-molecule microarray, fluorescence 635/667, stem cell growth factor project, primary screen (AID 1071); conditions: higher = more signal;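 also: score merges 667 nm spot intensity and signal to noise from triplicate slides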
[5] = target: Neurogenic locus notch homolog protein 2 (Homo sapiens) (UniProt Q04721); assay: small molecules binding Notch2 protein – biochemical, small-molecule microarray, 635 nm fluorescence, stem cell growth factors, primary screen (AID 1073); conditions: higher = more signal
Chain of Neurogenic locus notch homolog protein 2 (Homo sapiens) (Q04721 whole entry, looked up, canonical isoform): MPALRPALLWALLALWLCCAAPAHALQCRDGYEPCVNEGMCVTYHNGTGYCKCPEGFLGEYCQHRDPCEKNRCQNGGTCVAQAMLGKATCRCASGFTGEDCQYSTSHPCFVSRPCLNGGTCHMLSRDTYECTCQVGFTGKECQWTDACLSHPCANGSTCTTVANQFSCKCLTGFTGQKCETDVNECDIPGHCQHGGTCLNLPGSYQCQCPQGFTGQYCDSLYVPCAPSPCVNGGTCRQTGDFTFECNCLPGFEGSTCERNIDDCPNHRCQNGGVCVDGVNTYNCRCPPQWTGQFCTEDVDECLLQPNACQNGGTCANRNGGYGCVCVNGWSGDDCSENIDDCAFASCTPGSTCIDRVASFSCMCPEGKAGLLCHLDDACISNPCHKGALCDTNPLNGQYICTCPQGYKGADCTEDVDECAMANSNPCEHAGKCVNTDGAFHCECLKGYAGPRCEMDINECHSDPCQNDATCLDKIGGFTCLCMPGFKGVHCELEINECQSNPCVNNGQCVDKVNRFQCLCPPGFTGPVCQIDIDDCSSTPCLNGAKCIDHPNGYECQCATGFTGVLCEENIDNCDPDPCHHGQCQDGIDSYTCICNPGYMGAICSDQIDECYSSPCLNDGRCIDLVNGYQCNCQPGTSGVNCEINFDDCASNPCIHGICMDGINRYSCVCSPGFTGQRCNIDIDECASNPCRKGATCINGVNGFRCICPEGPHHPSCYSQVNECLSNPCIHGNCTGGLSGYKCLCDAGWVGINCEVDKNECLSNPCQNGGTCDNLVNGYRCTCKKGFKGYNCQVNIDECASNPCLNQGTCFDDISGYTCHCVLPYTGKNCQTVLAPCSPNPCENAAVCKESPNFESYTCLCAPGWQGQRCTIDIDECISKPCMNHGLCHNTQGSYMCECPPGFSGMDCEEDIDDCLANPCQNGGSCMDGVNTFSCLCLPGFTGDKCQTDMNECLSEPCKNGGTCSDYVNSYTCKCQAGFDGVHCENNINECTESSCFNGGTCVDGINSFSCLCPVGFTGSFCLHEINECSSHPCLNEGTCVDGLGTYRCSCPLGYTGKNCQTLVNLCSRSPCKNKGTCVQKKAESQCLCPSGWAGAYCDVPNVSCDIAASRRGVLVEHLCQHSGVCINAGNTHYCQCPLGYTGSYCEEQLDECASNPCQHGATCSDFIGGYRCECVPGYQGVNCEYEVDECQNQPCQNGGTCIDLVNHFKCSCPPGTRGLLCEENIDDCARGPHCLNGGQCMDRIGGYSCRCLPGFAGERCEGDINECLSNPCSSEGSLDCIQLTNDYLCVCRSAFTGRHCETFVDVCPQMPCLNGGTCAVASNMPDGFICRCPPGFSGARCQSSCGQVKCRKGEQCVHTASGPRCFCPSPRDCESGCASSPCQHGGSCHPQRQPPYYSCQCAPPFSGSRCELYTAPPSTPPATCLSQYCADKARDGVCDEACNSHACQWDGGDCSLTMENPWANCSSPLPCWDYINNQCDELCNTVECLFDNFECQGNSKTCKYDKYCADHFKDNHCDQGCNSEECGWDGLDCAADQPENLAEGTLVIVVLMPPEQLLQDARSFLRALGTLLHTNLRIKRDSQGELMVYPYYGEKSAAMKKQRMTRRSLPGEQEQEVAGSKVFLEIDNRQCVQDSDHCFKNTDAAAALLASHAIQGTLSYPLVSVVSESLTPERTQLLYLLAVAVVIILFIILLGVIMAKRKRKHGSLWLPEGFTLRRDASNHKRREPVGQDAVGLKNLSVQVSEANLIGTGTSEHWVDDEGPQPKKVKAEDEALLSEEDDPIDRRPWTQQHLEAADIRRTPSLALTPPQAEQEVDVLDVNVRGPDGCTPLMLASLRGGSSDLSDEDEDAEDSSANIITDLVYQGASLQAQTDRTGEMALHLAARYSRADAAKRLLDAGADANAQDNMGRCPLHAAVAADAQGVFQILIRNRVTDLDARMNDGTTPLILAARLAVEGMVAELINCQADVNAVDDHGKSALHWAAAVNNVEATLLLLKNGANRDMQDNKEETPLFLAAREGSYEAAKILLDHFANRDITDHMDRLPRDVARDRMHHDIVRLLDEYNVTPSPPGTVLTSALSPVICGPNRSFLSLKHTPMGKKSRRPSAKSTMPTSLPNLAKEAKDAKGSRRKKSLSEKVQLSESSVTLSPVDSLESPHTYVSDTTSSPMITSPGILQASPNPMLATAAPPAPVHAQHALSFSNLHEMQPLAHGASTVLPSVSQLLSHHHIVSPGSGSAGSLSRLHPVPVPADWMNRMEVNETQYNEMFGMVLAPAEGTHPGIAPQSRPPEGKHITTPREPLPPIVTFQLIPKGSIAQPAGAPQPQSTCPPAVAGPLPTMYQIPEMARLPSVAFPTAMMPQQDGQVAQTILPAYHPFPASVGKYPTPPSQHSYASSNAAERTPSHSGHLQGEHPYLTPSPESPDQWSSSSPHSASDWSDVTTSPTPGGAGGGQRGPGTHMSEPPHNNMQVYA

[6] = target: Pro-neuregulin-1, membrane-bound isoform (Homo sapiens) (UniProt Q02297); assay: small molecules binding neuregulin-1 protein – biochemical, small-molecule microarray, fluorescence 635/667, psychiatric disease protein project, primary screen (AID 1075); conditions: NRG1 binding, 635 nm fluorescence, higher = more signal;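 also: score combines 667 nm spot fluorescence with signal to noise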
Chain of Pro-neuregulin-1, membrane-bound isoform (Homo sapiens) (Q02297 whole entry, looked up, the tested form may be a part, canonical isoform): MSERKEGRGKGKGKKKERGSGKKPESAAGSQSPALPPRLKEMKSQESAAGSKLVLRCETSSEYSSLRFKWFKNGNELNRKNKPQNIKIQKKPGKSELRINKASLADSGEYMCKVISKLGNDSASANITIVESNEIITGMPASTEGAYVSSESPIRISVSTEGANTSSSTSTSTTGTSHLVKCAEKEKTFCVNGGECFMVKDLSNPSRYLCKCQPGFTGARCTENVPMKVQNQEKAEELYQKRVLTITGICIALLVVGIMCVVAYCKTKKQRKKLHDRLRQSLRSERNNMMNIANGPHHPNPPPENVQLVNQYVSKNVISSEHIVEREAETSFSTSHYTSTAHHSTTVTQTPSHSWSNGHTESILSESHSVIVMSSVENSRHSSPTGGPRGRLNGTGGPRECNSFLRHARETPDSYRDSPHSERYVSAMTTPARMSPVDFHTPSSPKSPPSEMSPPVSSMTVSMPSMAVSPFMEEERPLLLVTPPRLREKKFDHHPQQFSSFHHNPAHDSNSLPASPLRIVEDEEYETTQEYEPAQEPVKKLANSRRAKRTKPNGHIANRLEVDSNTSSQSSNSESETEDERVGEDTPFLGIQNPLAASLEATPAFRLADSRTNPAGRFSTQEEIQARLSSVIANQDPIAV

[7] = system: Neuregulin-1 EGF-like domain; assay: small molecules binding NRG1 EGF domain – biochemical, small-molecule microarray, 635 nm fluorescence, primary screen (AID 1081); conditions: higher = more signal;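 also: binding of the protein to compounds printed on small-molecule microarray slides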
[8] = FRG1 expression reporter modulators in myotubes – cell-based, C2C12 myotubes, firefly/Renilla luciferase, luminescence, FRG1 inhibition for FSHD, primary screen (AID 1084); conditions: FRG1 promoter luciferase, higher = more signal, called active from +8 up or from −8 down
[9] = small molecules captured by biotinylated probe aFST – biochemical, small-molecule microarray, fluorescence 635/667, stem cell growth factor project, primary screen (AID 1086); conditions: higher = more signal;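 also: score merges 667 nm fluorescence with signal-to-noise of each printed compound spot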
[10] = binders of probe aHhip on microarray, primary screen, stem cell growth factor project, biochemical, small-molecule microarray, fluorescence 635/667 (AID 1087); conditions: higher = more signal;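 also: score merges spot fluorescence at 667nm with spot signal to noise ratio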

Row | Structure (SMILES) | composite z-score [1] | composite z-score [2] | composite z-score [3] | composite z-score [4] | composite z-score [5] | composite z-score [6] | composite z-score [7] | z-score [8] | composite z-score [9] | composite z-score [10]
1 | COc1cc2c(cc1O)C(c1ccc(CN3CCCC3)cc1)N(Cc1sc3ccccc3c1Cl)CC2 (stereo not given) | 0.719 | -0.002 | -0.0687 | 0.156 | 0.805 | 0.072 | 1.17 | 0.0314 (inactive) | 1.38 | -0.214
2 | CCOC(=O)C[C@H]1[C@H](OC(=O)c2ccccc2-c2ccccc2)[C@@H](NC(=O)c2ccc(-c3ccccc3)cc2)c2cc(OCCCO)ccc2N1C(=O)c1ccccc1 | -0.491 | 0.167 | -0.0428 | 0.69 | 0.56 | 0.106 | 0.787 | -0.172 (inactive) | 0.342 | 0.177
3 | C=C[C@H](C)[C@H](OC(=O)Nc1ccc(OC)cc1)c1ccc(O)c2ccccc12 | 0.436 | -0.0826 | -0.121 | -0.148 | -0.714 | -0.322 | 0.957 | 3.63 (inactive) | -0.304 | -0.124
4 | COC(=O)[C@@]1(Cc2ccc(F)cc2)[C@H]2c3cc(C(=O)N(C)C)n(Cc4ccccn4)c3C[C@H]2CN1C(=O)c1ccccc1 | 0.449 | 0.55 | 0.25 | 0.658 | 1.65 | 1.42 | 1.38 | 3.37 (inactive) | 1.55 | 1.49
5 | COc1ccc([Si](C)(C)[C@H]2[C@H](CCO)O[C@@]3(C(=O)N(Cc4ccccc4)c4ccc(N5C(=O)COc6ccccc65)cc43)[C@@H]2C)cc1 | 0.253 | -0.113 | -0.0692 | 0.264 | 0.167 | 1.06 | 0.487 | -1.69 (inactive) | 0.0228 | 0.357
6 | COC(=O)[C@@]1(Cc2ccc(OC)cc2)[C@H]2c3cc(C(=O)N(C)C)n(CCSCCO)c3C[C@H]2CN1C(=O)c1ccccc1 | 0.172 | -0.233 | 0.164 | 0.979 | 1.61 | 1.47 | 1.22 | -1.35 (inactive) | 0.547 | -0.04
7 | CC[C@@H]1C=C(C(=O)O)[C@H](c2ccc(C(C)C)cc2)N1S(=O)(=O)c1ccc(C)cc1 | 0.341 | 1.41 | 0.412 | 1.12 | 1.75 | 1.91 | 0.908 | -2.32 (inactive) | 1.64 | 0.0401
8 | CN1C(=O)C2C=CC(C(O)c3ccc(Br)cc3)N(Nc3ccccc3)C2C1=O (stereo not given) | 0.607 | 1.46 | -0.0747 | -0.287 | -0.468 | 0.648 | 0.728 | 0.665 (inactive) | -0.118 | -0.0346
9 | COC(=O)[C@@]1(Cc2ccc(F)cc2)[C@H]2c3cc(C(=O)N(C)C)n(CCCNc4ccc(C(F)(F)F)cc4Cl)c3C[C@H]2CN1C(=O)c1ccccc1 | 0.785 | 0.34 | 0.311 | 0.754 | 1.75 | 1.16 | 1.27 | 0.452 (inactive) | 1.55 | -0.114
10 | O=C1O[C@@H](c2ccccc2)[C@@H](c2ccccc2)N2[C@@H](c3ccc(O)cc3)[C@]3(C(=O)Nc4ccc(C#CCCO)cc43)[C@@H](C(=O)O)[C@H]12 | 3.16 | 0.489 | 0.548 | 0.306 | 0.725 | 1.91 | 1.07 | -0.55 (inactive) | 2.44 | 1.69
11 | O=C1C2C=CC(C(O)c3ccccn3)N(Nc3ccccc3F)C2C(=O)N1c1ccccc1 (stereo not given) | -0.22 | 0.135 | -0.047 | 0.4 | 0.417 | 0.301 | 1.02 | 1.9 (inactive) | 0.19 | -0.0945
12 | CCCNC(=O)[C@@]1(C)c2ccccc2C(=O)N(Cc2cc(F)cc(C(F)(F)F)c2)[C@H]1c1ccc(CO)cc1 | 0.343 | 1.04 | -0.0901 | -0.104 | -0.639 | 0.27 | 0.146 | -0.92 (inactive) | -0.282 | -0.181
13 | C[C@H]1C2[C@H](Cc3ccccc3)NC(=O)[C@]23C(=O)N[C@H](Cc2ccccc2)C(=O)N[C@H](Cc2ccccc2)C(=O)NC/C=C/CCC/C=C/C3[C@@H]2O[C@]12C (stereo not given in full) | -0.367 | 0.881 | -0.174 | 0.309 | -0.163 | 0.365 | 1.21 | 4.86 (inactive) | 0.22 | 0.154
14 | COC(=O)[C@@]1(Cc2ccc(OC)cc2)[C@H]2c3cc(C(=O)N4CCCC4)n(C[C@H](O)CO)c3C[C@H]2CN1C(=O)c1ccccc1 | 0.288 | -0.0909 | 0.198 | 0.673 | 1.13 | 1.17 | 0.531 | 1.13 (inactive) | 0.488 | 0.0749
15 | [N-]=[N+]=Nc1ccccc1C[C@]1(C(=O)N2CCCCC2)N=C(c2ccc(OCCCO)cc2)O[C@H]1c1ccccc1N=[N+]=[N-] | 0.368 | -0.155 | 0.14 | 0.771 | 1.53 | 1.71 | 1.01 | -1.68 (inactive) | 0.991 | -0.305
16 | CCCCCCC#C[Si](O[C@H](c1ccccc1)c1cn([C@H](C)c2ccccc2)nn1)(C(C)C)C(C)C | -0.0028 | 0.247 | -0.083 | 0.291 | 0.315 | 0.114 | -0.333 | -0.532 (inactive) | -0.495 | 0.0147
17 | C=CCNC(=O)[C@H]1[C@@H]2C(=O)O[C@@H](c3ccccc3)[C@@H](c3ccccc3)N2[C@@H](c2ccc(O)cc2)[C@]12C(=O)Nc1ccc(C#Cc3ccc(OC)cc3)cc12 | -0.523 | 0.396 | -0.0158 | 0.357 | 1.27 | 0.384 | 1.07 | 0.0523 (inactive) | 0.786 | 0.473
18 | COCCOC(=O)N1C(=O)[C@@]2(c3ccccc31)[C@H](C(=O)N1CCCCCCC1)[C@H]1C(=O)O[C@H](c3ccccc3)[C@H](c3ccccc3)N1[C@@H]2c1ccccc1OCCO | 3.82 | 1.77 | 0.679 | 0.684 | 1.3 | 1.84 | 1.38 | -0.91 (inactive) | 3.36 | 3.52
19 | CC(=O)NCCCC[C@@H]1NC(=O)[C@@H]2C[C@H](C(=O)NCCCCCC[N+](C)(C)C)[C@H](c3cccc(OCCO)c3)N2C1=O | -0.0722 | 1.23 | -0.0098 | 0.498 | 0.0496 | 1.52 | 1.35 | 3.12 (inactive) | 0.715 | -0.0296
20 | O=C1OCCC/C=C\[C@H]2OC34C=CCN(CCN5CCOCC5)C(=O)[C@H]3N(CCO)C(=O)[C@@H]4C12 (stereo not given in full) | -0.163 | -0.435 | -0.154 | -0.313 | -1.12 | -0.501 | 0.843 | 0.808 (inactive) | -0.382 | -0.137
21 | CN1C(=O)C2C(C1=O)C1C=C(c3ccc(CO)cc3)C2C(C2CC2)N1Cc1sc2ccccc2c1Cl (stereo not given) | 0.0497 | 1.17 | 0.0311 | 1.02 | 1.68 | 1.41 | 0.866 | -2.04 (inactive) | 0.391 | 0.2
22 | CCCCN1CC=CC23O[C@@H]4/C=C\CCCOC(=O)C4[C@H]2C(=O)N(C(C)CO)[C@@H]3C1=O (stereo not given in full) | -0.0235 | -0.809 | -0.0963 | -0.272 | -0.327 | 0.223 | 1.19 | -1.01 (inactive) | -0.375 | -0.261
23 | COc1ccc(C(=O)Nc2cccc(CN3C(=O)[C@@]4(O[C@@H](CC(=O)N5Cc6ccccc6C[C@H]5CO)[C@H]([Si](C)(C)c5ccc(OC)cc5)[C@H]4C)c4ccccc43)c2)cc1 | 0.0279 | 1.09 | -0.0924 | 0.505 | 0.493 | 0.598 | 1.25 | -2.95 (inactive) | 0.349 | -0.0994
24 | C=CCN1Cc2ccccc2C[C@@]2(COC(c3ccc(OCCCO)cc3)=N2)C1=O | 1.12 | 0.391 | -0.0159 | 0.0999 | 1.19 | 1.05 | 1.31 | -3.79 (inactive) | 0.703 | 0.0749
25 | C=CCC(OC(C)=O)[C@@H]1[C@@H](N(Cc2cc3ccccc3o2)C(=O)c2ccc(C)cc2)c2cc(OCCCO)ccc2N1C(=O)c1ccc(-c2ccccc2)cc1 (stereo not given in full) | -0.292 | 0.195 | 0.0337 | 0.18 | 0.127 | -0.158 | -0.491 | -1.35 (inactive) | -0.21 | 0.113
26 | C=CCOC(=O)[C@@H]1[C@H]2C(=O)O[C@H](c3ccccc3)[C@H](c3ccccc3)N2[C@H](c2ccc(OCCOC(=O)[C@H]3C[C@H]4C(=O)N[C@@H](Cc5ccccc5)C(=O)N4[C@H]3c3ccc(O)cc3)cc2)[C@@]12C(=O)Nc1ccc(I)cc12 | -0.248 | 1.33 | -0.0939 | 0.459 | 1.11 | 0.846 | 1.3 | 1.16 (inactive) | 0.248 | -0.0994
27 | CS(=O)(=O)CCOC(=O)C1=CC(c2ccc(CO)cc2)=CC(c2cccs2)N(Cc2cccc(OC(F)(F)F)c2)C=C1C(=O)OCCS(C)(=O)=O (stereo not given) | -0.398 | 0.405 | 0.024 | 0.708 | 1 | 1.63 | 0.999 | 0.371 (inactive) | 1.14 | 0.0139
